Data on seven compounds can be found in PubChem BioAssay (EPA / NIEHS).

A word on the AC50: it is the concentration at which the activity in the assay is half-maximal.

Assay [1] can be described thus: BSK_3C_SRB: Viability Assessment in the BioMAP Diversity Plus: 3C Assay (AID 2283023).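 Further: cells read 24 h after compound dosing; fitted both ways against DMSO so a hit may be signal rise or drop.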 Particulars: primary human endothelial cells (HUVEC). The essentials:
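Absorbance at 560 nm of sulforhodamine B-stained (0.1%) total protein served as a cytotoxicity readout in human umbilical vein endothelial cells, 24 h after chemical treatment. Signal was fitted bidirectionally relative to DMSO.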

Read-out in assay [2]: Matrix Metallopeptidase 1 (MMP1), MMP1 (gene 4312)
The experiment in a line: BSK_BE3C_MMP1: BioMAP Diversity Plus: BE3C Assay for Matrix Metallopeptidase 1 (MMP1) Biomarker Activity (AID 2283024). Particulars: primary human bronchial epithelial cells; actives raise or lower the signal. The gist of the method:
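In this multiplexed primary-cell system, human bronchial epithelium received chemicals for 24 h before an ELISA for MMP1. Values reflect bidirectional fits normalised to the DMSO baseline.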

Assay [3] is described as follows: BSK_3C_Vis: BioMAP Diversity Plus: 3C Assay for Morphology Visualization (AID 2283025).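 Further: fitted both ways so gain or loss versus DMSO counts.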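 On AC50: light microscopy image of cell morphology used as background control.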 Particulars: primary human endothelial cells (HUVEC). The gist of the method:
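Light-microscopy morphology readout, 24 h exposure, human primary umbilical vein endothelium; analysed relative to DMSO with bidirectional fitting.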

Read-out in assay [4]: Pselectin, SELP (gene 6403)
As to the kind of experiment: BSK_4H_Pselectin: BioMAP Diversity Plus: 4H Assay for Pselectin Biomarker Activity (AID 2283026). Conditions: primary human endothelial cells (HUVEC); actives raise or lower the signal. The gist of the method: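 Bidirectional fits against DMSO gave the endpoint. Cells: primary human umbilical vein endothelium, chemical-treated for 24 h before ELISA detection of P-selectin.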

Assay [5] can be described thus: BSK_4H_SRB: Viability Assessment in the BioMAP Diversity Plus: 4H Assay (AID 2283027).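 Further: cells exposed to compound for 24 h before staining.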 Conditions: primary human endothelial cells (HUVEC). The gist of the method: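 Cytotoxicity readout: sulforhodamine B (0.1%) staining of total protein after 10% TCA fixation, measured at 560 nm in human umbilical vein endothelium at 24 h. DMSO set the baseline; fitting was bidirectional.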

A short description of assay [6]: BSK_BE3C_SRB: Viability Assessment in the BioMAP Diversity Plus: BE3C Assay (AID 2283028). Conditions: primary human bronchial epithelial cells. The gist of the method: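 Cells (human bronchial epithelial, primary) are treated with chemicals, and after 24 h the parallel cultures are fixed in 10% TCA. These are then stained with 0.1% SRB and read at 560 nm. Gain or loss of signal is fitted relative to DMSO.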

Read-out in assay [7]: Thrombomodulin, THBD (gene 7056)
As to the kind of experiment: BSK_3C_Thrombomodulin: BioMAP Diversity Plus: 3C Assay for Thrombomodulin Biomarker Activity (AID 2283029). Conditions: primary human endothelial cells (HUVEC); actives raise or lower the signal. The gist of the method: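 In a multiplexed primary-cell system, human umbilical vein endothelium received chemical and was assayed 24 h later for thrombomodulin by ELISA. Parallel cultures were SRB-stained (0.1% SRB after 10% TCA fixation, read at 560 nm) to flag cytotoxicity.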

Read-out in assay [8]: Urokinase-type plasminogen activator receptor (uPAR), PLAUR (gene 5329)
The experiment in a line: BSK_4H_uPAR: BioMAP Diversity Plus: 4H Assay for Urokinase-type plasminogen activator receptor (uPAR) Biomarker Activity (AID 2283030). Conditions: primary human endothelial cells (HUVEC); actives raise or lower the signal. The gist of the method:
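Cell-surface uPAR ELISA signal, measured 24 h after dosing human umbilical vein endothelial cells, was analyzed with bidirectional fitting relative to DMSO. Parallel SRB staining of total protein tracked overt cytotoxicity.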

Read-out in assay [9]: Vascular endothelial growth factor receptor 2 (Homo sapiens) (UniProt P35968)
As to the kind of experiment: BSK_4H_VEGFRII: BioMAP Diversity Plus: 4H Assay for Vascular endothelial growth factor receptor 2 (VEGFR2) Biomarker Activity (AID 2283031). Particulars: primary human endothelial cells (HUVEC); actives raise or lower the signal. The gist of the method:
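ELISA read-out of VEGFRII in primary human umbilical vein endothelium, taken 24 h after chemical treatment. Responses are expressed relative to DMSO, with bidirectional fitting.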

Read-out in assay [10]: Human Leukocyte Antigen - DR isotype (HLADR), HLA-DRA (gene 3122)
As to the kind of experiment: BSK_BE3C_HLADR: BioMAP Diversity Plus: BE3C Assay for Human Leukocyte Antigen - DR isotype (HLADR) Biomarker Activity (AID 2283032). Conditions: primary human bronchial epithelial cells; actives raise or lower the signal. The gist of the method:
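BioMAP BE3C format: human bronchial epithelium, 24 h compound treatment, ELISA detection of HLA-DR, with bidirectional analysis relative to DMSO.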

Read-out in assay [11]: Vascular cell adhesion molecule 1 (VCAM1), VCAM1 (gene 7412)
As to the kind of experiment: BSK_4H_VCAM1: BioMAP Diversity Plus: 4H Assay for Vascular cell adhesion molecule 1 (VCAM1) Biomarker Activity (AID 2283033).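 Further: cell-surface VCAM-1 protein measured by ELISA.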 Conditions: primary human endothelial cells (HUVEC); actives raise or lower the signal. The gist of the method:
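In this human endothelial (HUVEC) system, biomarker ELISA was run 24 h after compound addition, and total protein in parallel wells was assessed by SRB at 560 nm; DMSO served as negative control.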

Read-out in assay [12]: Interferon-gamma inducible Protein 10 (IP10), CXCL10 (gene 3627)
As to the kind of experiment: BSK_BE3C_IP10: BioMAP Diversity Plus: BE3C Assay for Interferon-gamma inducible Protein 10 (IP10) Biomarker Activity (AID 2283034). Particulars: primary human bronchial epithelial cells; actives raise or lower the signal. The gist of the method: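 BE3C cells (human bronchial epithelial, primary); 24 h exposure; ELISA for IP-10; DMSO-referenced bidirectional fit.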

Read-out in assay [13]: Monokine induced gamma interferon (MIG), CXCL9 (gene 4283)
As to the kind of experiment: BSK_BE3C_MIG: BioMAP Diversity Plus: BE3C Assay for Monokine induced gamma interferon (MIG) Biomarker Activity (AID 2283035).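 Further: MIG protein measured by ELISA in BE3C cultures after 24 h of dosing.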 Conditions: primary human bronchial epithelial cells; actives raise or lower the signal. The gist of the method: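 hu bronchial epithelial 1° cells, 24 h cpd; MIG by ELISA; bidirectional fit, DMSO = baseline.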

Read-out in assay [14]: Transforming growth factor beta 1 (TGFb1), TGFB1 (gene 7040)
The experiment in a line: BSK_BE3C_TGFb1: BioMAP Diversity Plus: BE3C Assay for Transforming growth factor beta 1 (TGFb1) Biomarker Activity (AID 2283036;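 further: TGF-b1 protein level measured by ELISA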). Conditions: primary human bronchial epithelial cells; actives raise or lower the signal. The gist of the method: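 TGF-b1 measured via ELISA, 24 h after chemical dosing of human bronchial epithelial cells (BE3C). Overt cytotoxicity assessed in parallel by SRB (0.1%, TCA-fixed, 560 nm); analysis bidirectional relative to DMSO.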

Read-out in assay [15]: Plasminogen activator inhibitor-1 (PAI1), SERPINE1 (gene 5054)
The experiment in a line: BSK_BE3C_PAI1: BioMAP Diversity Plus: BE3C Assay for Plasminogen activator inhibitor-1 (PAI1) Biomarker Activity (AID 2283037). Particulars: primary human bronchial epithelial cells; actives raise or lower the signal. The gist of the method:
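In this multiplexed primary-cell system, bronchial epithelial cells receive test chemical and are sampled at 24 h. PAI-1 is read by ELISA, with DMSO serving as negative control for bidirectional fitting.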

Read-out in assay [16]: urokinase plasminogen activator (uPA), PLAU (gene 5328)
The experiment in a line: BSK_BE3C_uPA: BioMAP Diversity Plus: BE3C Assay for urokinase plasminogen activator (uPA) Biomarker Activity (AID 2283038).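 On outcome: uPA protein level quantified by ELISA in cell cultures; uPA read one day after compound addition.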 Particulars: primary human bronchial epithelial cells; actives raise or lower the signal. The gist of the method: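 Bronchial epithelial cells (human, primary); chemical 24 h; uPA by ELISA; bidirectional fit vs DMSO. SRB (0.1%, after 10% TCA fixation, 560 nm) in parallel cultures for cytotoxicity.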

Read-out in assay [17]: Urokinase-type plasminogen activator receptor (uPAR), PLAUR (gene 5329)
As to the kind of experiment: BSK_BE3C_uPAR: BioMAP Diversity Plus: BE3C Assay for Urokinase-type plasminogen activator receptor (uPAR) Biomarker Activity (AID 2283039).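 Further: cells exposed to compound for one day before measurement.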 Particulars: primary human bronchial epithelial cells; actives raise or lower the signal. The gist of the method:
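Chemically treated human bronchial epithelial cells (lung primary) are assayed for uPAR by ELISA after 24 h, with data fitted in both directions using DMSO as negative control.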

Read-out in assay [18]: Interleukin-6 (IL6), IL6 (gene 3569)
As to the kind of experiment: BSK_CASM3C_IL6: BioMAP Diversity Plus: CASM3C Assay for Interleukin-6 (IL6) Biomarker Activity for (AID 2283040). Particulars: primary human coronary artery smooth muscle cells; actives raise or lower the signal.

Read-out in assay [19]: Tissue plasminogen activator (tPA), PLAT (gene 5327)
As to the kind of experiment: BSK_BE3C_tPA: BioMAP Diversity Plus: BE3C Assay for Tissue plasminogen activator (tPA) Biomarker Activity (AID 2283041).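 Further: tPA level quantified by ELISA one day after compound addition.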 Particulars: primary human bronchial epithelial cells; actives raise or lower the signal. The essentials:
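Using human lung primary bronchial epithelial cells, tPA was measured by ELISA 24 h after dosing; data fitted relative to DMSO.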

Calls of active or inactive are those of the source. How the source made its calls: active means hit-call score of the fitted dose curve at least 0.9, where 1 is the maximum; inactive means score below 0.9.

With `Cc1ccc(O)cc1`, the outcome in [1], in [2], in assay [3], in [4], in assay [5] and in assay [6] was inactive. Further, the outcome in assay [7], in [8], in assay [9], in [10], in assay [11] and in [12] was inactive. Besides, the result in assay [13], in [14], in assay [15], in assay [16], in assay [17] and in assay [18] was inactive.
On to `CC(C)CCCCCCOC(=O)c1ccc(C(=O)OCCCCCCC(C)C)c(C(=O)OCCCCCCC(C)C)c1`, for which the outcome in [1], in [2], in [3], in assay [4], in assay [6] and in assay [7] was inactive. Further, the result in assay [8], in [9], in [10], in assay [11], in [12] and in [13] was inactive. For the same compound, the result in assay [14], in [15], in assay [16], in assay [17] and in assay [18] was inactive.
Turning to `CCOC(=O)c1ccc(C2CCC(NC[C@H](O)COc3ccc(O)c(NS(C)(=O)=O)c3)CC2)cc1` (stereo partly specified), the AC50 in assay [1] was 25.1 µM (active); in assay [3], 37.1 µM (active); in assay [16] it was 14.9 µM (active). Besides, the result in assay [2], in assay [6], in assay [7], in [8], in assay [9] and in assay [10] was inactive. Besides, the result in assay [11], in assay [12], in assay [13], in [14], in [15] and in assay [17] was inactive. Moreover, the outcome in [18] and in assay [19] was inactive.
Regarding `O=C(O)CC(O)C(=O)O` (stereo unspecified), the result in assay [1], in assay [2], in [3], in assay [4], in [6] and in assay [7] was inactive. In addition, the outcome in assay [8], in assay [9], in assay [10], in [11], in [12] and in assay [13] was inactive. Moreover, the outcome in [14], in [15], in assay [16], in assay [17] and in assay [18] was inactive.
`CC(C)=CCCC(C)CCO` (stereo unspecified): the result in assay [1], in assay [2], in assay [3], in assay [4], in assay [6] and in assay [7] was inactive. The result in [8], in assay [9], in [10], in assay [11], in assay [12] and in [13] was inactive. The result in [14], in assay [15], in [16], in assay [17] and in assay [18] was inactive.
Turning to `Cc1c(-c2cccnc2)c2ccccc2n1CCCCC(=O)O`, the result in assay [1], in [2], in assay [3], in assay [4], in assay [5] and in assay [6] was inactive. In addition, the result in assay [7], in [8], in assay [9], in assay [10], in assay [11] and in assay [12] was inactive. Moreover, the outcome in assay [13], in assay [14], in assay [15], in assay [16], in [17] and in assay [18] was inactive.
With `CCN(C(=O)c1cc(C)cc(OC[C@H](C)Nc2ccncc2)c1)C(C)C`, the outcome in [1], in [2], in [3], in assay [6], in assay [7] and in assay [8] was inactive. Moreover, the outcome in assay [9], in assay [10], in [11], in assay [12], in assay [13] and in assay [14] was inactive. The outcome in [15], in assay [16], in [17], in [18] and in assay [19] was inactive.
